Laboratory results taken from PubChem BioAssay AID1159580 (chemical genetic matrix, 2015).
Among all 5,500 compounds or so, about 2,000 (36%) were called active. Not shown: some 18% with an inconclusive outcome. Rule as the data show it: active = normalized growth mostly below about 0.91 (no sharp cut-off); inconclusive = no clear call, values can overlap the other calls; inactive = mostly above about 0.92. The list shows a part of the results.

Assay: chemical genetic growth profiling, strain panel (AID 1159580);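 also: tested at 20 µM; growth read once vehicle control cultures reached saturation at 30 °C; 1 = growth at the plate median or of vehicle wells; lower values mean less growth of the strain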
Conditions: growth OD

Measured: normalized growth

COC(=O)[C@H]1[C@H]2C[C@H]3c4[nH]c5cc(OC)ccc5c4CCN3C[C@H]2C[C@@H](OC(=O)c2cc(OC)c(OC)c(OC)c2)[C@@H]1OC
inactive: S. cerevisiae deletion strains, locus YKL009W, strain mrt4, stronger effect = lower value 0.991 | S. cerevisiae deletion strains, locus YKL068W, stronger effect = lower value 0.995 | S. cerevisiae deletion strains, locus YKL085W, strain MDH1 (second series), stronger effect = lower value 1 | S. cerevisiae deletion strains, locus YKL085W, strain MDH1, stronger effect = lower value 1 | S. cerevisiae deletion strains, locus YKL160W, strain elf1, stronger effect = lower value 0.995 | S. cerevisiae deletion strains, locus YKR001C, strain vps1, stronger effect = lower value 1.01 | S. cerevisiae deletion strains, locus YKR026C, strain gcn3, stronger effect = lower value 0.994 | S. cerevisiae deletion strains, locus YKR091W, strain srl3, stronger effect = lower value 1.02 | S. cerevisiae deletion strains, locus YLL001W, strain dnm1, stronger effect = lower value 1.03 | S. cerevisiae deletion strains, locus YLL026W, stronger effect = lower value 1.02 | S. cerevisiae deletion strains, locus YLL041C, strain sdh2, stronger effect = lower value 1.01 | S. cerevisiae deletion strains, locus YLR027C, strain aat2, stronger effect = lower value 1.01 | S. cerevisiae deletion strains, locus YLR039C, strain RIC1, stronger effect = lower value 0.971 | S. cerevisiae deletion strains, locus YLR058C, strain SHM2, stronger effect = lower value 0.992 | S. cerevisiae deletion strains, locus YLR102C, strain apc9, stronger effect = lower value 0.981 | S. cerevisiae deletion strains, locus YLR113W, strain HOG1, stronger effect = lower value 0.988 | S. cerevisiae deletion strains, locus YLR221C, strain rsa3, stronger effect = lower value 1 | S. cerevisiae deletion strains, locus YLR258W, strain gsy2, stronger effect = lower value 1.01 | S. cerevisiae deletion strains, locus YLR262C, strain YPT6 (second series), stronger effect = lower value 1 | S. cerevisiae deletion strains, locus YLR262C, strain YPT6, stronger effect = lower value 1 | S. cerevisiae deletion strains, locus YLR268W, strain sec22, stronger effect = lower value 0.987 | S. cerevisiae deletion strains, locus YLR320W, strain mms22, stronger effect = lower value 1.01 | S. cerevisiae deletion strains, locus YLR330W, strain CHS5, stronger effect = lower value 0.992 | S. cerevisiae deletion strains, locus YLR342W, strain FKS1 (second series), stronger effect = lower value 1.04 | S. cerevisiae deletion strains, locus YLR342W, strain FKS1, stronger effect = lower value 1.01 | S. cerevisiae deletion strains, locus YLR357W, strain rsc2, stronger effect = lower value 1 | S. cerevisiae deletion strains, locus YLR370C, strain arc18, stronger effect = lower value 1.01 | S. cerevisiae deletion strains, locus YLR371W, strain rom2, stronger effect = lower value 1 | S. cerevisiae deletion strains, locus YLR384C, strain iki3, stronger effect = lower value 0.998 | S. cerevisiae deletion strains, locus YLR418C, strain cdc73, stronger effect = lower value 0.998 | S. cerevisiae deletion strains, locus YML016C, strain PPZ1, stronger effect = lower value 0.998 | S. cerevisiae deletion strains, locus YML032C, strain rad52, stronger effect = lower value 0.991 | S. cerevisiae deletion strains, locus YML120C, strain ndi1, stronger effect = lower value 1.01 | S. cerevisiae deletion strains, locus YML124C, strain tub3, stronger effect = lower value 1.01 | S. cerevisiae deletion strains, locus YMR058W, strain fet3, stronger effect = lower value 1.01 | S. cerevisiae deletion strains, locus YMR078C, strain ctf18, stronger effect = lower value 1 | S. cerevisiae deletion strains, locus YMR125W, strain sto1, stronger effect = lower value 1.02 | S. cerevisiae deletion strains, locus YMR129W, stronger effect = lower value 0.999 | S. cerevisiae deletion strains, locus YMR205C, strain PFK2, stronger effect = lower value 1.02 | S. cerevisiae deletion strains, locus YMR223W, strain ubp8, stronger effect = lower value 1.02 | S. cerevisiae deletion strains, locus YMR231W, strain pep5, stronger effect = lower value 1.01 | S. cerevisiae deletion strains, locus YMR263W, strain SAP30, stronger effect = lower value 0.98 | S. cerevisiae deletion strains, locus YMR307W, strain GAS1, stronger effect = lower value 1.16 | S. cerevisiae deletion strains, locus YNL067W, strain RPL9B, stronger effect = lower value 0.961 | S. cerevisiae deletion strains, locus YNL071W, strain lat1, stronger effect = lower value 1.02 | S. cerevisiae deletion strains, locus YNL128W, strain TEP1, stronger effect = lower value 0.954 | S. cerevisiae deletion strains, locus YNL153C, strain GIM3, stronger effect = lower value 0.99 | S. cerevisiae deletion strains, locus YNL183C, strain NPR1, stronger effect = lower value 0.909 | S. cerevisiae deletion strains, locus YNL209W, strain ssb2, stronger effect = lower value 1.01 | S. cerevisiae deletion strains, locus YNL233W, strain BNI4, stronger effect = lower value 0.981 | S. cerevisiae deletion strains, locus YNL248C, strain rpa49, stronger effect = lower value 1 | S. cerevisiae deletion strains, locus YNL250W, strain rad50, stronger effect = lower value 0.985 | S. cerevisiae deletion strains, locus YNL271C, strain bni1, stronger effect = lower value 1.02 | S. cerevisiae deletion strains, locus YNL298W, strain CLA4, stronger effect = lower value 0.996 | S. cerevisiae deletion strains, locus YNL307C, strain MCK1, stronger effect = lower value 0.987 | S. cerevisiae deletion strains, locus YNL322C, strain KRE1 (second series), stronger effect = lower value 1.01 | S. cerevisiae deletion strains, locus YNL322C, strain KRE1, stronger effect = lower value 1 | S. cerevisiae deletion strains, locus YNR049C, strain mso1, stronger effect = lower value 1.02 | S. cerevisiae deletion strains, locus YNR052C, strain pop2, stronger effect = lower value 0.995 | S. cerevisiae deletion strains, locus YOL012C, strain htz1 2.11 | S. cerevisiae deletion strains, locus YOL147C, strain pex11, stronger effect = lower value 0.984 | S. cerevisiae deletion strains, locus YOR001W, strain rrp6, stronger effect = lower value 1.01 | S. cerevisiae deletion strains, locus YOR061W, strain CKA2, stronger effect = lower value 0.998 | S. cerevisiae deletion strains, locus YOR069W, strain VPS5, stronger effect = lower value 1 | S. cerevisiae deletion strains, locus YOR070C, strain gyp1, stronger effect = lower value 1.02 | S. cerevisiae deletion strains, locus YOR080W, strain dia2, stronger effect = lower value 1.01 | S. cerevisiae deletion strains, locus YOR083W, strain WHI5, stronger effect = lower value 0.987 | S. cerevisiae deletion strains, locus YOR106W, strain vam3, stronger effect = lower value 1 | S. cerevisiae deletion strains, locus YOR136W, strain idh2, stronger effect = lower value 0.997 | S. cerevisiae deletion strains, locus YOR144C, strain elg1, stronger effect = lower value 1.01 | S. cerevisiae deletion strains, locus YOR184W, strain ser1, stronger effect = lower value 1.01 | S. cerevisiae deletion strains, locus YOR231W, strain MKK1, stronger effect = lower value 0.948 | S. cerevisiae deletion strains, locus YOR265W, strain rbl2, stronger effect = lower value 1.02 | S. cerevisiae deletion strains, locus YOR270C, strain vph1, stronger effect = lower value 1.08 | S. cerevisiae deletion strains, locus YOR290C, strain snf2, stronger effect = lower value 0.971 | S. cerevisiae deletion strains, locus YOR316C, strain cot1, stronger effect = lower value 0.989 | S. cerevisiae deletion strains, locus YPL051W, strain arl3, stronger effect = lower value 0.977 | S. cerevisiae deletion strains, locus YPL055C, strain LGE1, stronger effect = lower value 0.978 | S. cerevisiae deletion strains, locus YPL078C, strain atp4, stronger effect = lower value 1 | S. cerevisiae deletion strains, locus YPL106C, strain sse1, stronger effect = lower value 0.999 | S. cerevisiae deletion strains, locus YPL240C, strain hsp82, stronger effect = lower value 1.03 | S. cerevisiae deletion strains, locus YPL256C, strain CLN2, stronger effect = lower value 0.977 | S. cerevisiae deletion strains, locus YPR119W, strain clb2, stronger effect = lower value 0.994 | S. cerevisiae deletion strains, locus YPR141C, strain kar3, stronger effect = lower value 1.01 | S. cerevisiae deletion strains, locus YPR163C, strain tif3, stronger effect = lower value 0.989 | S. cerevisiae deletion strains, locus YPR167C, strain met16, stronger effect = lower value 0.998 | S. cerevisiae deletion strains, strain wtn01, stronger effect = lower value 0.992 | S. cerevisiae strains, strain wild type, stronger effect = lower value 1
